Shown are actives, neighbours in structure and some others; about 3.4% of the full set was active somewhere.
GPR151 activ = activates the human receptor GPR151; Q8TDV0; 650,000 compounds, 1% hits; activation, % at 11.2 µM; PathHunter beta-arrestin GPR151 cells, luminescence; in the data active = activation above about 4.9%;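 note: 0% = median of compound wells and 100% = cells with positive control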
TEAD-YAP inh = TEAD-YAP interaction inhibition | HEK-TIYL cells, TEAD-Gal4/YAP UAS-luciferase luminescence | inhibition, % at 9.12 µM | 640,000 compounds, 1.4% hits | AID 1259422; in the data active = inhibition above about 32%;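 note: 0% = median of test compound wells and 100% = reference inhibitor wells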
MITF primary = human MITF inhibition, primary screen; 650,000 compounds, 0.91% hits; O75030; AlphaScreen MITF homodimerization, bead proximity signal; AID 1259374; inhibition, % at 2.6 µM; in the data active = inhibition above about 50%;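 note: 0% = vehicle wells with protein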
FBW7 act = activators of human E3 ligase FBW7. AlphaScreen FBW7–phospho-cyclin E peptide binding, activator screen. normalized activity (activation), % at 26.1 µM. 650,000 compounds, 0.13% hits. AID 1259310; in the data active = normalized activity above about 1.9%;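 note: purified mutant Fbw7 with reduced substrate affinity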
GPR151 conf act = confirmation of human GPR151 activators | AID 1508609 | 6,700 tested, under 10 active | activation, % at 11.2 µM | GPR151 PathHunter beta-arrestin cells, luminescence, 90 min; % of EA-reagent control over plate median | shares compounds with GPR151 activ;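 active = mean percent activation across replicates above the confirmation screen cutoff of 4.91%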
GPR119 counter = GPR119 activation, counter-screen for GPR151 activators. shares compounds with GPR151 activ. AID 1508611. activation, % at 11.2 µM. GPR119 PathHunter beta-arrestin cells, luminescence, 90 min; 0 = compound-well median, 100 = enzyme-acceptor control. 6,700 compounds, 0.3% hits;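 active = mean percent activation in the counterscreen above 29.09%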;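 note: counterscreen on off-target GPR119 to flag nonselective hits from the GPR151 activator screen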
An asterisk follows results filed as active; . = not tested or not shown; ! = not confirmed by another sample.

SMILES	GPR151 activ	TEAD-YAP inh	MITF primary	FBW7 act	GPR151 conf act	GPR119 counter
O=C(OCC(=O)N1CCc2ccccc21)c1cc(O)c2ccccc2c1O	0	-11	10	0	.	.
CC(=O)NCC1CCCN(c2nc3nonc3nc2N2CCCCCC2)C1 (stereo unspecified)	-1	5	-9	0	.	.
OCCN1CCN(CCCN2c3ccccc3Sc3ccc(Cl)cc32)CC1	4	3	18	0	.	.
CC(COCC(O)CN1CCN(Cc2ccc3c(c2)OCO3)CC1)c1ccccc1 (stereo unspecified)	-2	5	20	0	.	.
CCN(CC)c1ccc(/C=N/NC(=O)c2nnn(-c3nonc3N)c2CN(C)C)c(O)c1	0	13	-8	0	.	.
CSc1nsc(SC)c1C(=O)N1CCN(S(=O)(=O)c2ccc(C)cc2)C1C (stereo unspecified)	5.0*	3	3	0	1	10
Cc1c(C(=O)C(=O)N2CCC(C)CC2)c2ccccc2n1C	0	-8	2	0	.	.
CN(C)c1ccc(C(=O)N2N=C(C(F)F)CC2(O)C(F)F)cc1 (stereo unspecified)	-1	-6	-1	0	.	.
CC(=O)CC/C=C(\C)CCC=C(C)C	6.1*	4	5	0	-1	-3
CCCCC1=CC2=C(c3ccco3)C(=O)C(C)(OC(=O)c3ccc(Cl)nc3)C(=O)C2=CO1 (stereo unspecified)	6.5*	.	-7	0	0	-16
Nc1ccc(-c2nc3ccc(N)cc3s2)cc1	-9	18	1	0	.	.
CCc1nc(-n2nc(C)cc2N)c2c3c(sc2n1)CCCC3	6.5*	-2	-3	0	1	-8
O=C(N[C@@H](Cc1ccccc1)C(=O)O)c1ccc(Cl)cc1Cl	5.0*	1	11	0	0	2
CC(=O)N1CCOc2cc(S(=O)(=O)N3CCC(Cc4ccccc4)CC3)c(C)cc21	5.0*	0	-2	0	0	3
COC(=O)CN(c1ccc2c(c1)OCO2)S(=O)(=O)c1c(C)[nH]c(=O)[nH]c1=O	5.3*	9	-6	0	1	2
O=c1c2ccccc2ncn1Cc1c(F)cccc1F	4.9*	1	-2	0	-1	-15
Cc1cc(C)c(NC(=O)CSc2nc(C)cc(=O)[nH]2)c([N+](=O)[O-])c1	8.2*	-11	-1	0	-1	-11
Cc1cccc(C)c1NC(=O)CCC(=O)O	20*	2	5	0	0	-10
CC[C@@H](C(=O)[C@@H](C)[C@@H](O)[C@H](C)CCc1ccc(C)c(O)c1C(=O)O)[C@H]1O[C@](CC)([C@H]2CC[C@](O)(CC)[C@H](C)O2)C[C@@H]1C	21*	31	-4	0	-1	-11
COc1cc(N)c(Cl)cc1C(=O)OCC(=O)Nc1ccc(F)cc1F	0	-6	-3	0	.	.
CCOc1ccc(C(=O)C(C)Sc2nc(C)cc(=O)[nH]2)cc1 (stereo unspecified)	5.1*	-7	-2	0	1	9
CCc1ccccc1NC(=O)c1oc(=O)c2ccccc2c1-c1ccc(C)cc1	0	6	15	0	.	.
CCN(CC)S(=O)(=O)c1ccc(OCc2ccccc2C#N)c([N+](=O)[O-])c1	5.0*	7	-9	0	0	1
CC(C)c1ccc(OCC(=O)NCCCS(=O)(=O)N2CCc3ccccc3C2)cc1	8.2*	2	1	0	1	-1
Cn1cnnc1SCc1ccccc1Cl	1	12	0	0	.	.
COCCNC(=O)[C@@H]1C[C@H](NCc2ccccc2)CN1Cc1ccccc1Cl	8.5*	-4	5	1	0	1
O=C(C1CCCN(Cc2cccc(Cl)c2)C1)N1CCCCC1 (stereo unspecified)	1	-3	44	0	.	.
CCN(CC)c1n[nH]c(-c2cccc(Cl)c2)n1	5.3*	-30	14	0	-1	-8
COc1ccc(Br)cc1/C=N/NC(=O)CSc1ccccn1	7.0*	1	10	1	0	-13
